# From PubChem BioAssay (EPA / NIEHS)
# Records with an inconclusive call do not appear. The source made the active and inactive calls. How the source made its calls, unless noted: active means hit-call score of the fitted dose curve at least 0.9, where 1 is the maximum; inactive means score below 0.9.
# What was measured:
# [1] = CCTE_Harrill_HTTr_Viability_DMEM_6hr: (Pilot) CCTE's 6-hour Cell Viability Assessment for the High-Throughput Transcriptomics (HTTr) Platform, in MCF-7 cells cultured in DMEM + 10% fetal bovine serum, Harrill Lab (AID 2283973)
# How it was run: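 Propidium iodide uptake imaged by high-content analysis after six hours of chemical treatment in an eight-concentration series. Cells: MCF-7 grown in DMEM with 10% fetal bovine serum; DMSO as baseline.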
# [2] = CCTE_Harrill_HTTr_Viability_DMEM_12hr: (Pilot) CCTE's 12-hour Cell Viability Assessment for the High-Throughput Transcriptomics (HTTr) Platform, in MCF-7 cells cultured in DMEM + 10% fetal bovine serum, Harrill Lab (AID 2283974)
# How it was run: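 Propidium iodide dye exclusion imaged by high-content microscopy after 12 h chemical exposure (eight concentrations) of MCF-7 cells grown in DMEM plus 10% FBS; values fitted in both directions relative to DMSO.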
# [3] = CCTE_Harrill_HTTr_Viability_DMEM_24hr: (Pilot) CCTE's 24-hour Cell Viability Assessment for the High-Throughput Transcriptomics (HTTr) Platform, in MCF-7 cells cultured in DMEM + 10% fetal bovine serum, Harrill Lab (AID 2283975)
# How it was run: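 Pilot study: propidium iodide dye exclusion, imaged by high content microscopy, after 24 h compound exposure (eight concentrations) in MCF-7 cultured in DMEM + 10% fetal bovine serum; DMSO served as negative control and baseline.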
# [4] = TOX21_PR_LUC_Followup_Agonist_viability: Viability Assessment in the Tox21 HEK293 Progesterone Receptor (PR) Agonism Luciferase Follow-Up Assay (AID 2283941; active means hit-call score of the fitted dose curve at least 0.9, where 1 is the maximum;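 further: loss of signal means cytotoxicity so actives lower viability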)
# Text: TOX21_PR_LUC_Followup is a secondary assay for specificity for the TOX21_PR_BLA_Agonist assay. To differentiate true PR agonists from cytotoxic substances, this follow up assay is multiplexed with a cell viability assay.TOX21_PR_LUC_Followup_Agonist_viability is an assay readout measuring cellular ATP content and detected with CellTiter-Glo Luciferase-coupled ATP quantitation.TOX21_PR_LUC_Followup_Agonist_viability used a type of viability reporter where loss-of-signal activity can be used to understand changes in the cell viability. Furthermore, this assay endpoint can be referred to as a secondary readout, because this assay has produced multiple assay endpoints where this one serves a viability function. To generalize the intended target to other relatable targets, this assay endpoint is annotated to the cell cycle intended target family, where the subfamily is cytotoxicity.
# Quality Control Precautions: Maintain cells below 85-90% confluence in culture medium. For assay purpose, the cells should be cultured in assay medium with 10% charcoal stripped FBS for 5 days with alternate day medium changed to fresh medium. Especially while in assay culture, the cells should not reach more than 85% confluence as they would become harder to detach if they reach over confluence.Assay Protocol: HEK293-PR-A-luc cells were dispensed at 3,000 cells/5 uL/well of culture medium into white wall/solid-bottom 1536-well plates using a Multidrop Combi (ThermoFisher Scientific, Waltham, MA) dispenser. After the assay plates were incubated at 37C and […] for 5 h, 23 nL of compounds dissolved in DMSO, positive controls or DMSO only was transferred to the assay plate by a Pintool station (Kalypsys, San Diego, CA). The plates were incubated at 37C and […] for 16 h. Then 4 uL of ONE-Glo reagent (Promega, Madison, WI) was added to each plate using a BioRAPTR Flying Reagent Dispenser (FRD) workstation (Beckman Coulter, Indianapolis, IN, USA) and luminescence was quantified on a ViewLux (PerkinElmer, Shelton, CT) plate reader after 30 min incubation at room temperature.
# [5] = biological target: Thyroid hormone receptor alpha (Rattus norvegicus) + Thyroid hormone receptor beta (Rattus norvegicus) (UniProt P18113+P63059); assay: TOX21_TR_LUC_GH3_Antagonist_Followup: Tox21 GH3 Thyroid Hormone Receptor Antagonism Luciferase Follow-Up Assay (AID 2283942; active means hit-call score of the fitted dose curve at least 0.9, where 1 is the maximum)
# How it was run: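 Loss of T3-driven (1.0 nM final) reporter activity in GH3 cells was read by ONE-Glo luminescence after 24 h incubation at 37C; 15-point compound series spanned 92 uM to 5nM final, 1,500 cells/well.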
# [6] = biological target: THRA (gene 7067) (UniProt P10827); assay: TOX21_TRA_COA_Antagonist_Followup_ratio: Tox21 Thyroid Hormone Receptor alpha Antagonism through Coactivator Recruitment Follow-Up Assay, Ratio (AID 2283953; active means hit-call score of the fitted dose curve at least 0.9, where 1 is the maximum)
# How it was run: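 We measured antagonism of T3-type coactivator recruitment using a TR-FRET ratio (emission 520 and 495 nm) between a Tb-labelled anti-GST antibody on TRα LBD (2.5 nM) and SRC-2 peptide (200 nM). Activity was scaled between DMSO and T3 wells.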
# [7] = biological target: THRB (gene 7068) (UniProt P10828); assay: TOX21_TRB_BLA_Antagonist_Followup_ratio: Tox21 Thyroid Hormone Receptor beta Antagonism Beta-lactamase (BLA) Follow-Up Assay, Ratio (AID 2283958; active means hit-call score of the fitted dose curve at least 0.9, where 1 is the maximum)
# How it was run: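 Read-out: blue/green (460:530 nm) ratio of cleaved to uncleaved CCF4-AM after 2 h at room temperature, fitted against DMSO baseline. HEK293T UAS-bla cells carrying GAL4-human TRβ LBD were exposed 18 h, 37C/5% CO2.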
# [8] = TOX21_TRB_BLA_Antagonist_Followup_viability: Viability Assessment in the Tox21 Thyroid Hormone Receptor beta Antagonism Beta-lactamase (BLA) Follow-Up Assay (AID 2283961; active means hit-call score of the fitted dose curve at least 0.9, where 1 is the maximum)
# How it was run: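 Cytotoxicity is measured in parallel with the antagonist-mode TRβ beta-lactamase screen, using ATP-coupled luciferase luminescence. Engineered HEK293T cells are treated for 18 h with 11-point compound series in triplicate.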
# [9] = biological target: THRB (gene 7068) (UniProt P10828); assay: TOX21_TRB_COA_Antagonist_Followup_ratio: Tox21 Thyroid Hormone Receptor beta Antagonism through Coactivator Recruitment Follow-Up Assay, Ratio (AID 2283967; active means hit-call score of the fitted dose curve at least 0.9, where 1 is the maximum)
# How it was run: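 Coactivator recruitment to the GST-tagged TRb ligand-binding domain (5.0 nM) was read as the 520/495 nm TR-FRET ratio, using 200 nM fluorescein SRC-2 peptide and 2 nM terbium anti-GST. Scaled between DMSO and T3 wells; loss of signal fitted.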
# [10] = biological target: Retinoic acid receptor RXR-alpha (Homo sapiens) (UniProt P19793); assay: TOX21_TR_RXR_BLA_Antagonist_Followup_ratio: Tox21 Thyroid Hormone Receptor beta Retinoid X Receptor alpha (RXRa) Antagonism Beta-lactamase (BLA) Follow-Up Assay, Ratio (AID 2283972; active means hit-call score of the fitted dose curve at least 0.9, where 1 is the maximum)
# How it was run: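 Antagonist mode used GAL4 UAS-driven beta-lactamase in HEK293T cells expressing RXRa, treated for 16 h with compound concentration series. Activity was taken from the blue/green (460:530 nm) ratio of cleaved to uncleaved substrate.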
# Chain of THRB (gene 7068) (P10828 whole entry, looked up, the tested form may be a part): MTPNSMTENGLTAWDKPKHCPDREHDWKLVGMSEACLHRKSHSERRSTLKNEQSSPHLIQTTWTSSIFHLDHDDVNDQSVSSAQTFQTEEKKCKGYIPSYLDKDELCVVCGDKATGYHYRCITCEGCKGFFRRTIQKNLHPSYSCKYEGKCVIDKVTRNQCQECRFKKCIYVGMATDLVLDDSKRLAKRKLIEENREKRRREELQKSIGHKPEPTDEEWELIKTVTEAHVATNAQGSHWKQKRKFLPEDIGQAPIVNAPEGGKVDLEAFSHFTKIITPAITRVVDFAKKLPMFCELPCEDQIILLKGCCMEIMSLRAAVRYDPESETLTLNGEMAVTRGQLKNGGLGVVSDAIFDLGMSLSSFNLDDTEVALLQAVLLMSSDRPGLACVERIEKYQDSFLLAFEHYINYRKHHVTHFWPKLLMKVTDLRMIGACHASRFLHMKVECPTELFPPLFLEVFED
# Chain of THRA (gene 7067) (P10827 whole entry, looked up, the tested form may be a part): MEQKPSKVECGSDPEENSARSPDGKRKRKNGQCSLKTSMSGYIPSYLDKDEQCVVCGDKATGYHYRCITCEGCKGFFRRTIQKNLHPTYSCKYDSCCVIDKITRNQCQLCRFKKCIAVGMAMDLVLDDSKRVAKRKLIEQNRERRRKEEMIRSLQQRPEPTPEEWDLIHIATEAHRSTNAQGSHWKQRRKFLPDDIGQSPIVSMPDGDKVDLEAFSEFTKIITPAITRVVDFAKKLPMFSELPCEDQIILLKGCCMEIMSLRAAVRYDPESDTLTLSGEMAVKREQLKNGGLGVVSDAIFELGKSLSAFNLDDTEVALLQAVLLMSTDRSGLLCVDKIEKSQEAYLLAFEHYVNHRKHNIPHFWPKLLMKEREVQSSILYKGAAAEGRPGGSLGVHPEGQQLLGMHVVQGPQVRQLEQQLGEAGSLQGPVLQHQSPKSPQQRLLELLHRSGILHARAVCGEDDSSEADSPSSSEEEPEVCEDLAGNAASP
# Chain of Retinoic acid receptor RXR-alpha (Homo sapiens) (P19793 whole entry, looked up, the tested form may be a part): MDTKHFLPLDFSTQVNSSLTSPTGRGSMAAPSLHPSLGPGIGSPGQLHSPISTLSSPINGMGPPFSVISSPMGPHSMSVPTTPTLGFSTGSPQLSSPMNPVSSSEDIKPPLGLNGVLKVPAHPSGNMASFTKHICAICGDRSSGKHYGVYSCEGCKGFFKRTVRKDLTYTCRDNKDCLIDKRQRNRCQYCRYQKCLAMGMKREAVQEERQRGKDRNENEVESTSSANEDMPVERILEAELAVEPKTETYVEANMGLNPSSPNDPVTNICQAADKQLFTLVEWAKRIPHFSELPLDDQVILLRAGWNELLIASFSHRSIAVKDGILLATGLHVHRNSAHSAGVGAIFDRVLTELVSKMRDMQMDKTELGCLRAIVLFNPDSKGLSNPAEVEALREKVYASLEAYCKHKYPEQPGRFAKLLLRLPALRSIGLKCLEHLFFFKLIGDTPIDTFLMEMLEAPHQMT
compound,measurement,setting,value
C=CCOC(=O)C(C)(C)OC(=O)c1cc(-n2c(=O)cc(C(F)(F)F)n(C)c2=O)ccc1Cl,outcome,[1],inactive
same,outcome,[2],inactive
same,outcome,[3],inactive
Cc1c(COC(=O)[C@@H]2[C@H](/C=C(\Cl)C(F)(F)F)C2(C)C)cccc1-c1ccccc1,outcome,[1],inactive
same,outcome,[2],inactive
same,outcome,[3],inactive
CCOC(=O)C(C)OC(=O)c1cc(Oc2ccc(C(F)(F)F)cc2Cl)ccc1[N+](=O)[O-] (stereo unspecified),outcome,[1],inactive
same,outcome,[2],inactive
same,outcome,[3],inactive
CC1(C)CCC(=Cc2ccc(Cl)cc2)C1(O)Cn1cncn1 (stereo unspecified),outcome,[4],inactive
CC1(C)C(C=C(Cl)Cl)C1C(=O)OC(C#N)c1cccc(Oc2ccccc2)c1 (stereo unspecified),outcome,[1],inactive
same,outcome,[2],inactive
same,outcome,[3],inactive
CO/N=C(/C1=NOCCO1)c1ccccc1Oc1ncnc(Oc2ccccc2Cl)c1F,AC50,[5],16.5 µM (active)
same,outcome,[6],inactive
same,AC50,[7],54.6 µM (active)
same,AC50,[8],38.3 µM (active)
same,outcome,[9],inactive
same,outcome,[10],inactive
N#Cc1c[nH]cc1-c1cccc2c1OC(F)(F)O2,outcome,[4],inactive
CCN(CC)C(=O)C(C)Oc1cccc2ccccc12 (stereo unspecified),outcome,[4],inactive
